This passage reports Potency and activity change, negative = inhibition results from PubChem BioAssay (NCATS).

Structures are written as SMILES. Where “and” joins values, the source holds several entries; their conditions need not be identical. Equal values may be shown once. Inconclusive results are not listed. Unmarked numbers belong to inactive results. Calls of active or inactive are those of the source. Calls come from the whole dose curve; as a rule, active = well fitted curve in the direction sought with a large enough effect; inconclusive = small, poorly fitted or top-dose-only effect, or another doubt; inactive = no such curve, though single readings can be large; an effect the other way counts as inactive or inconclusive.

One assay has as its system C33A. Briefly: Primary qHTS to identify gynecologic anti-cancer compounds using libraries of approved drugs and bioactive compounds (AID 1345084). Note: nearly all actives have a fitted effect of over 55% in size. Particulars: Gynecologic cancer cell panel viability, ATPlite luminescence, 48 h; series mostly up to 57.5 µM. Put shortly: (§1)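 ATP-based viability (ATPlite), 1,000 cells/well, 16 h pre-incubation, 48 h compound at 37 C, 5% CO2, 15 min RT before read.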

Another assay deals with HeLa. The assay is described as above. Particulars: Gynecologic cancer cell panel viability, ATPlite luminescence, 48 h; series mostly up to 57.5 µM. The gist of the method:
as §1

The subject of a further assay is Hek293T. The assay is described as above. Particulars: Gynecologic cancer cell panel viability, ATPlite luminescence, 48 h, control line for the selectivity index; series mostly up to 57.5 µM. The gist of the method:
as §1

The test system of the next assay is JEG-3. Described as above. Conditions: Gynecologic cancer cell panel viability, ATPlite luminescence, 48 h; series mostly up to 57.5 µM. Put shortly:
as §1

The next assay has as its system PA-1. The assay is described as above. Conditions: Gynecologic cancer cell panel viability, ATPlite luminescence, 48 h; series mostly up to 57.5 µM. The gist of the method:
as §1

In another assay the test system is SKOV3. The assay is described as above. Particulars: Gynecologic cancer cell panel viability, ATPlite luminescence, 48 h; series mostly up to 57.5 µM. Put shortly: as §1
A further assay has as its system Tov-21-G. The assay is described as above. Particulars: Gynecologic cancer cell panel viability, ATPlite luminescence, 48 h; series mostly up to 57.5 µM. Put shortly:
as §1

Assay [1] is described as follows: qHTS assay to identify inhibitors of the type 1 interferon - major histocompatibility complex class I in skeletal muscle: Counter screen cell viability and HiBit confirmation (AID 1347412). Note: nearly all actives have a fitted effect of over 60% in size. Particulars: iHSKM muscle cells + IFN-b, HiBiT or CellTiter-Glo, 24 h. The gist of the method:
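Luminescence read-out: Nano-Glo HiBiT lytic signal from C-terminally HiBiT-tagged HLA-B in CRISPR-edited human myoblasts, plus CellTiter Glo ATP as viability counter screen. IFN-beta 4.0 ng/ml; 24 hrs treatment at 37 C, 5% CO2.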

For a further assay, the system named is OV90. In words: Primary qHTS to identify gynecologic anti-cancer compounds using libraries of approved drugs and bioactive compounds (AID 1345084). Note: nearly all actives have a fitted effect of over 55% in size. Particulars: Gynecologic cancer cell panel viability, ATPlite luminescence, 48 h; series mostly up to 57.5 µM. Put shortly: as §1
The next assay concerns Tov112D. Described as above. Conditions: Gynecologic cancer cell panel viability, ATPlite luminescence, 48 h; series mostly up to 57.5 µM. Put shortly: as §1
In another assay the test system is CAOV3. The assay is described as above. Conditions: Gynecologic cancer cell panel viability, ATPlite luminescence, 48 h; series mostly up to 57.5 µM. Put shortly: as §1
The subject of another assay is CASKI. Described as above. Conditions: Gynecologic cancer cell panel viability, ATPlite luminescence, 48 h; series mostly up to 57.5 µM. The gist of the method:
as §1

The next assay concerns Es-2. The assay is described as above. Particulars: Gynecologic cancer cell panel viability, ATPlite luminescence, 48 h; series mostly up to 57.5 µM. Put shortly:
as §1
% is set by controls: 0 for no effect and ±100 for the full control effect; potency is the fitted concentration of half-maximal effect.

As for `CCCCNc1ncc2c(-c3ccc(CN4CCN(C)CC4)cc3)cn(C3CCC(O)CC3)c2n1` (stereo not given), the Potency entry in the assay with C33A, in the assay on Hek293T and in the assay on JEG-3 was “inactive” in each case. Also, the Potency was 1.78 µM (active) with HeLa; 6.31 µM (active) in the assay on PA-1; 3.55 µM (active) in the assay on SKOV3; 7.94 µM (active) in the assay with Tov-21-G; 3.94 µM (active) and 14 µM (active) in [1] (HiBiT); 7.01 µM (active) in [1] (Viability).
Consider `O=C(c1ccccc1)c1ccc2nc(NC(=O)c3csc(C4CCN(c5ncnc6ccsc56)CC4)n3)[nH]c2c1`, for which the Potency is 15.8 µM (active) with C33A, 8.91 µM (active) in the assay with Hek293T, 17.8 µM (active) in the assay on OV90 and 12.6 µM (active) in the assay on Tov112D. Moreover, the Potency entry in the assay on JEG-3 is “inactive”.
`CNC(=O)c1ccccc1Nc1nc(Nc2ccc3c(c2OC)CCCC(N2CCN(CCO)CC2)C3)ncc1Cl` (stereo not given): the Potency with CAOV3 was 10 µM (active); in the assay with CASKI it was 17.8 µM (active); with PA-1, 11.2 µM (active); in the assay with SKOV3, 3.98 µM (active); in the assay with Tov-21-G, 10 µM (active). The Potency entry in the assay on JEG-3 is “inactive”.
For `CCC(C)C(=O)OC1CC(O)C23C4OCC5(C(O)CC2C1(C)C(O)O4)C3C(=O)C(O)C1(C)C(O)(c2ccoc2)CC2OC251` (stereo not given), the Potency is 3.98 µM (active) in the assay with CAOV3; 8.91 µM (active) in the assay on Es-2; 1.26 µM (active) in the assay with OV90; 3.16 µM (active) with PA-1; 3.16 µM (active) with SKOV3; 3.55 µM (active) in the assay on Tov112D. Further, the Potency entry in the assay with CASKI and in the assay with JEG-3 was “inactive” in each case.
Consider `C=C(C)C(=O)OC1CC2(C)OC(=CC2=O)C(=C)CC2OC(=O)C(COC)C12` (stereo not given), for which the Potency result with CAOV3, in the assay on HeLa, with JEG-3, in the assay with OV90 and in the assay on Tov112D was “inactive” each time.
Regarding `CNC(=O)c1cc(Oc2ccc3nc(N[C@@H]4CCCC[C@H]4O)sc3c2)ccn1`, the Potency result in the assay with CAOV3, in the assay on CASKI and with Hek293T was “inactive” each time.
Regarding `CCC1=CC2CN(C1)Cc1c([nH]c3ccccc13)[C@@](C(=O)OC)(c1cc3c(cc1OC)N(C)[C@H]1[C@@](O)(C(=O)OC)[C@H](OC(C)=O)[C@]4(CC)C=CCN5CC[C@]31[C@@H]54)C2` (stereo not given in full), the Potency entry with CAOV3 and in the assay with CASKI was “inactive” in each case. Further, the Potency in the assay on Es-2 was 0.282 µM (active); with HeLa it was 0.126 µM (active); with Tov-21-G it was 0.0891 µM (active); in the assay on Tov112D it was 0.0708 µM (active).
Take `CCN1CCN(Cc2ccc(NC(=O)c3ccc(C)c(NC(=O)c4cncc(-c5cccs5)c4)c3)cc2C(F)(F)F)CC1`: the Potency in the assay on CAOV3 was 10 µM (active); in the assay with CASKI, 10 µM (active); in the assay on Es-2, 2.82 µM (active); in the assay on JEG-3 it was 25.1 µM (active); with OV90, 12.6 µM (active); with PA-1, 1.58 µM (active). Further, the Potency was 1.41 µM (active) in the assay on Tov-21-G, 3.55 µM (active) in the assay on Tov112D, 5.57 µM (active) in [1] (HiBiT) and 12.5 µM (active) in [1] (Viability).
Take `CN1CCN(Cc2ccc(-c3cnc4[nH]cc(-c5ccc6[nH]ccc6c5)c4c3)cc2)CC1`: the Potency was 22.4 µM (active) in the assay with CAOV3; 22.4 µM (active) with Es-2; 31.6 µM (active) in the assay with HeLa; 10 µM (active) in the assay with OV90; 12.6 µM (active) in the assay with PA-1; 14.1 µM (active) in the assay with SKOV3. Also, the Potency in the assay with Tov-21-G was 20 µM (active).
Take `COc1cc(C(=O)NC2CCN(C)CC2)ccc1Nc1ncc2c(n1)N(C1CCCC1)CC(F)(F)C(=O)N2C`: the Potency was 25.1 µM (active) in the assay with CAOV3, 22.4 µM (active) in the assay with OV90, 0.251 µM (active) in the assay on PA-1 and 15.8 µM (active) with SKOV3.
For `COc1cc2c(cc1O)CC[C@H]1[C@@H]2CC[C@]2(C)[C@H](O)CC[C@@H]12`, the Potency result with CAOV3 and with OV90 was “inactive” each time. Moreover, the Potency with Es-2 was 3.98 µM (active); in the assay with HeLa it was 3.16 µM (active); in the assay on SKOV3, 3.16 µM (active); in the assay on Tov112D, 1 µM (active).
Turning to `CN1CCN(C2CCC(n3cc(-c4ccc(Oc5ccccc5)cc4)c4c(N)ncnc43)CC2)CC1` (stereo not given), the Potency is 28.2 µM (active) in the assay with CAOV3; 15.8 µM (active) in the assay with CASKI; 22.4 µM (active) in the assay with HeLa; 17.8 µM (active) in the assay on OV90; 3.55 µM (active) in the assay on PA-1; 3.55 µM (active) with SKOV3. For the same compound, the Potency in [1] (HiBiT) was 15.7 µM (active); in assay [1] (Viability), 11.1 µM (active). In addition, the Potency entry with Hek293T and with JEG-3 was “inactive” throughout.
Consider `Cc1cc(OCc2nnc(SC3CCCC3)n2-c2cccnc2)ccc1-c1ccc(S(C)(=O)=O)cc1`, for which the Potency in the assay with CAOV3 is 31.6 µM (active); in the assay with HeLa, 31.6 µM (active); in the assay with OV90, 1.78 µM (active); with PA-1, 12.6 µM (active); with SKOV3 it was 0.794 µM (active); in the assay on Tov-21-G, 28.2 µM (active). Further, in the assay with Tov112D, the Potency is 31.6 µM (active). The activity change, negative = inhibition in assay [1] (Viability, at 45.9 µM (top of the series)) was -25.3%.
With `C#CCN(Cc1cc2c(=O)n(C)c(CN3CCN(C)CC3)nc2cc1Cl)c1ccc(C(=O)NCc2cccnc2)cc1`, the Potency in the assay with CAOV3 was 44.7 µM (active). The Potency entry in the assay with OV90 is “inactive”.
For the compound `CC(=O)SCC(=O)c1ccc(NS(=O)(=O)c2ccc(OCCCN(C)C)cc2)nc1`, in the assay with CAOV3, the Potency entry is “inactive”. Besides, the Potency with Es-2 is 14.1 µM (active); in the assay on HeLa it was 10 µM (active); in the assay with JEG-3, 15.8 µM (active); in the assay on PA-1, 2.82 µM (active); in the assay with Tov-21-G, 11.2 µM (active).
`Cc1ccc(C(=O)N(CCCN)C(c2nc3cc(Cl)ccc3c(=O)n2Cc2ccccc2)C(C)C)cc1` (stereo not given): the Potency with CAOV3 and in the assay on CASKI was 25.1 µM (active) each time. Moreover, the Potency result in the assay with OV90 is “inactive”.
For the compound `NC(=O)c1cccc2cn(-c3ccc(C4CCCNC4)cc3)nc12` (stereo not given), the Potency result in the assay on CAOV3, in the assay on CASKI, with HeLa, in the assay with Hek293T, in the assay on JEG-3 and with OV90 was “inactive” in each case. Also, the Potency entry in the assay on SKOV3 and in the assay with Tov-21-G was “inactive” throughout.
Consider `CN[C@H](C(=O)N[C@H](C(=O)N(C)[C@H](/C=C(\C)C(=O)O)C(C)C)C(C)(C)C)C(C)(C)c1ccccc1`, for which the Potency result in the assay on CAOV3 and in the assay on SKOV3 was “inactive” each time.
For the compound `C=CC(=O)Nc1cc(Nc2ncc(Cl)c(-c3c[nH]c4ccccc34)n2)c(OC)cc1N(C)CCN(C)C`, the Potency in the assay with CAOV3 is 17.8 µM (active); with CASKI, 2.24 µM (active); with HeLa, 12.6 µM (active); in the assay with Hek293T, 11.2 µM (active); in the assay with JEG-3 it was 12.6 µM (active); in the assay on OV90, 3.98 µM (active). Also, the Potency is 6.31 µM (active) in the assay with PA-1, 15.8 µM (active) in the assay with Tov-21-G and 15.8 µM (active) in the assay with Tov112D.
As for `CC(Nc1ncnc2nc[nH]c12)c1cc2cccc(Cl)c2c(=O)n1-c1ccccc1` (stereo not given), the Potency entry in the assay with CAOV3, in the assay with Es-2, in the assay on HeLa, in the assay on JEG-3, with OV90 and with PA-1 was “inactive” throughout. For the same compound, the Potency entry in the assay on Tov-21-G and in the assay on Tov112D was “inactive” each time.
